Source: the supplement of paper PMC9262897, “Low-cost anti-mycobacterial drug discovery using engineered E. coli” (Nature Communications, 2022)
Where a name gives a salt, the structure may show the parent alone. ± gives the standard deviation of the averaged measurements.

Tests used:
Test in all cases: growth (OD600 after 10 h); higher = more growth (less inhibition)
[1] = system: E. coli TESEC Alr+ wild-type control; conditions: compound 0.1 mM; raw OD600 reference: median of DMSO wells 0.241, cell-free background 0.041
Experimental: (§1)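 TESEC Mtb Alr E. coli, or the Alr+ wild-type control, in 384-well plates with Prestwick library compounds at 0.1 mM and 1% DMSO, across arabinose induction levels of 1E3 to 1E7 nM. Growth is read as OD600 after 10 h at 37 °C in triplicate biological replicates.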

E. coli TESEC Mtb Alr [2] = conditions: compound 0.1 mM
Experimental: as §1

E. coli TESEC Mtb Asd = conditions: compound 0.1 mM
Experimental: (§2)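 TESEC E. coli strains in which the native enzyme is deleted and replaced by arabinose-inducible Mtb Asd, DapB, CysH or TrpD, each grown in its selective medium. Strains were screened against the Prestwick library at 0.1 mM and 1% DMSO in 384-well format at low and high arabinose induction. Growth is read as OD600 after 10 h in triplicate.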

E. coli TESEC Mtb DapB = conditions: compound 0.1 mM
Experimental: as §2

E. coli TESEC Mtb Alr [3] = conditions: compound 0.1 mM; remark: listed apart in the source
Experimental: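 TESEC Mtb Alr E. coli (ΔaraC ΔtolC ΔentC Δalr ΔdadX, arabinose-inducible Mtb Alr) or the Alr+ wild-type control strain, grown in defined M9-fructose medium without D-alanine in 96-well plates with Prestwick library compounds at 0.1 mM and 1% DMSO. Low Alr induction is 0.1 µM arabinose and high induction is 10 mM arabinose.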

[4] = arabinose 1000 nM, raw OD600 reference: median of DMSO wells 0.294, cell-free background 0.041
[5] = arabinose 10000 nM, raw OD600 reference: median of DMSO wells 0.264, cell-free background 0.041
[6] = arabinose 100000 nM, raw OD600 reference: median of DMSO wells 0.201, cell-free background 0.041
[7] = arabinose 1000000 nM, raw OD600 reference: median of DMSO wells 0.193, cell-free background 0.041
[8] = arabinose 10000000 nM, raw OD600 reference: median of DMSO wells 0.146, cell-free background 0.041
[9] = arabinose induction (level): High, raw OD600 reference: median of DMSO wells 0.331, cell-free background 0.041
[10] = arabinose induction (level): Low, raw OD600 reference: median of DMSO wells 0.417, cell-free background 0.041
[11] = arabinose induction (level): High, raw OD600 reference: median of DMSO wells […], cell-free background 0.041
[12] = arabinose induction (level): Low, raw OD600 reference: median of DMSO wells 0.227, cell-free background 0.041
[13] = arabinose 100 nM, raw OD600 reference: median of DMSO wells 0.413, cell-free background 0.052
[14] = arabinose 10000000 nM, raw OD600 reference: median of DMSO wells […], cell-free background 0.052

SMILES	growth [1]	growth (E. coli TESEC Mtb Alr [2]; [4])	growth (E. coli TESEC Mtb Alr [2]; [5])	growth (E. coli TESEC Mtb Alr [2]; [6])	growth (E. coli TESEC Mtb Alr [2]; [7])	growth (E. coli TESEC Mtb Alr [2]; [8])	growth (E. coli TESEC Mtb Asd; [9])	growth (E. coli TESEC Mtb Asd; [10])	growth (E. coli TESEC Mtb DapB; [11])	growth (E. coli TESEC Mtb DapB; [12])	growth (E. coli TESEC Mtb Alr [3]; [13])	growth (E. coli TESEC Mtb Alr [3]; [14])
C=C(NC(=O)C(=C)NC(=O)c1csc(C2=N[C@@H]3c4csc(n4)[C@H]4NC(=O)c5csc(n5)[C@H]([C@](C)(O)[C@@H](C)O)NC(=O)[C@H]5CSC(=N5)/C(=C/C)NC(=O)[C@H]([C@@H](C)O)NC(=O)c5csc(n5)[C@]3(CC2)NC(=O)[C@H](C)NC(=O)C(=C)NC(=O)[C@H](C)NC(=O)[C@H]([C@@H](C)CC)N[C@@H]2C=Cc3c([C@H](C)O)cc(nc3[C@H]2O)C(=O)O[C@@H]4C)n1)C(N)=O [Thiostrepton]	0.297 ± 0.021	0.327 ± 0.004	0.298 ± 0.013	0.397 ± 0.0046	0.185 ± 0.0083	0.229 ± 0.02	0.295 ± 0.053	0.299 ± 0.091	0.164 ± 0.047	0.194 ± 0.058	0.415 ± 0.019	0.316 ± 0.032
CC(C)NC[C@H](O)COc1cccc2ccccc12 [(S)-propranolol hydrochloride]	0.202 ± 0.0096	0.263 ± 0.011	0.295 ± 0.0058	0.18 ± 0.016	0.191 ± 0.014	0.149 ± 0.0089	0.279 ± 0.071	0.308 ± 0.043	0.173 ± 0.025	0.231 ± 0.051	0.424 ± 0.0079	0.332 ± 0.016
CC(C)(C)NCC(O)c1ccc(O)c(CO)c1 (stereo unspecified) [Salbutamol]	0.241 ± 0.0029	0.285 ± 0.015	0.271 ± 0.0082	0.192 ± 0.0026	0.183 ± 0.0057	0.137 ± 0.0049	0.318 ± 0.067	0.436 ± 0.032	0.215 ± 0.015	0.233 ± 0.028	0.43 ± 0.0098	0.383 ± 0.017
O=C1NCCN1c1ncc([N+](=O)[O-])s1 [Niridazole]	0.0479 ± 0.0055	0.0513 ± 0.005	0.0413 ± 0.0019	0.0452 ± 0.0004	0.0407 ± 0.00045	0.0598 ± 0.023	0.0946 ± 0.0021	0.203 ± 0.07	0.161 ± 0.015	0.177 ± 0.022	0.119 ± 0.025	0.0512 ± 0.00072
CCN(CC)C(=O)Nc1ccc(OCC(O)CNC(C)(C)C)c(C(C)=O)c1 (stereo unspecified) [Celiprolol HCl]	0.215 ± 0.0023	0.292 ± 0.0042	0.247 ± 0.0042	0.221 ± 0.028	0.171 ± 0.0053	0.135 ± 0.0071	0.245 ± 0.048	0.341 ± 0.089	0.192 ± 0.009	0.264 ± 0.058	0.421 ± 0.0097	0.356 ± 0.014
COc1ccc2cc([C@@H](C)C(=O)O)ccc2c1 [(R) -Naproxen sodium salt]	0.263 ± 0.0059	0.311 ± 0.018	0.275 ± 0.0043	0.198 ± 0.0079	0.183 ± 0.0045	0.141 ± 0.0034	0.484 ± 0.02	0.341 ± 0.077	0.196 ± 0.014	0.216 ± 0.052	0.408 ± 0.0092	0.317 ± 0.0088
CCN(Cc1ccncc1)C(=O)C(CO)c1ccccc1 (stereo unspecified) [Tropicamide]	0.24 ± 0.0069	0.308 ± 0.02	0.266 ± 0.0032	0.212 ± 0.027	0.174 ± 0.0051	0.158 ± 0.0048	0.289 ± 0.021	0.416 ± 0.022	0.19 ± 0.0057	0.249 ± 0.054	0.413 ± 0.013	0.33 ± 0.0058
CNC(=C[N+](=O)[O-])NCCSCc1ccc(CN(C)C)o1 [Ranitidine hydrochloride]	0.235 ± 0.0096	0.283 ± 0.015	0.252 ± 0.0043	0.203 ± 0.0086	0.179 ± 0.0036	0.1447 ± 0.0011	0.323 ± 0.037	0.455 ± 0.058	0.191 ± 0.011	0.234 ± 0.032	0.408 ± 0.0097	0.338 ± 0.0081
Nc1ccn([C@@H]2O[C@H](CO)[C@@H](O)[C@@H]2O)c(=O)n1 [Cytarabine]	0.24 ± 0.0059	0.307 ± 0.0036	0.247 ± 0.0079	0.214 ± 0.025	0.1685 ± 0.00085	0.171 ± 0.002	0.309 ± 0.032	0.305 ± 0.02	0.224 ± 0.024	0.229 ± 0.026	0.406 ± 0.0096	0.31 ± 0.0066
Nc1nc2c(ncn2COCCO)c(=O)[nH]1 [Acyclovir]	0.255 ± 0.014	0.287 ± 0.021	0.2708 ± 0.0022	0.239 ± 0.019	0.196 ± 0.014	0.139 ± 0.0044	0.374 ± 0.016	0.416 ± 0.047	0.206 ± 0.005	0.26 ± 0.024	0.413 ± 0.011	0.355 ± 0.029
CC1=Nc2ccc(Cl)cc2S(=O)(=O)N1 [Diazoxide]	0.244 ± 0.013	0.276 ± 0.018	0.271 ± 0.0032	0.209 ± 0.04	0.189 ± 0.01	0.146 ± 0.0083	0.369 ± 0.022	0.412 ± 0.032	0.199 ± 0.0067	0.245 ± 0.048	0.4111 ± 0.0032	0.365 ± 0.034
C=CCOC(Cn1ccnc1)c1ccc(Cl)cc1Cl (stereo unspecified) [Enilconazole]	0.0491 ± 0.0028	0.0495 ± 0.0068	0.0424 ± 0.00087	0.0459 ± 0.0018	0.043 ± 0.0011	0.0488 ± 0.0025	0.0691 ± 0.01	0.0619 ± 0.0052	0.0767 ± 0.0029	0.0764 ± 0.0069	0.193 ± 0.0082	0.0627 ± 0.0022
CC1CNc2c(cccc2S(=O)(=O)N[C@@H](CCCNC(=N)N)C(=O)N2CC[C@@H](C)C[C@@H]2C(=O)O)C1 (stereo partly specified) [Argatroban]	0.211 ± 0.0062	0.288 ± 0.0078	0.257 ± 0.0085	0.222 ± 0.014	0.182 ± 0.012	0.144 ± 0.0053	0.348 ± 0.096	0.395 ± 0.048	0.181 ± 0.0099	0.197 ± 0.016	0.404 ± 0.011	0.369 ± 0.016
